# Test results as given in the supplement of paper PMC9446081.
# ± gives the standard deviation of the averaged measurements.
# Key:
# Test in all cases: relative enzymatic activity vs untreated control (fraction); higher = less inhibition
# Settings in all cases: 100 µM; incubation time: 2 h at 37 C
# [1] = system: DNA gyrase
# Procedure: (§1)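 In vitro enzymatic inhibition assays (ProFoldin kits) for 12 purified essential E. coli enzymes or complexes, each treated with 218 active antibacterial compounds at 100 µM for 2 h at 37°C. Read-outs were fluorescence or absorbance (phosphate detection, dye binding), converted to activity via standard curves and expressed relative to untreated DMSO controls.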
# [2] = target: DNA helicase (UniProt P0ACB1)
# DNA helicase, sequence (P0ACB1 whole entry): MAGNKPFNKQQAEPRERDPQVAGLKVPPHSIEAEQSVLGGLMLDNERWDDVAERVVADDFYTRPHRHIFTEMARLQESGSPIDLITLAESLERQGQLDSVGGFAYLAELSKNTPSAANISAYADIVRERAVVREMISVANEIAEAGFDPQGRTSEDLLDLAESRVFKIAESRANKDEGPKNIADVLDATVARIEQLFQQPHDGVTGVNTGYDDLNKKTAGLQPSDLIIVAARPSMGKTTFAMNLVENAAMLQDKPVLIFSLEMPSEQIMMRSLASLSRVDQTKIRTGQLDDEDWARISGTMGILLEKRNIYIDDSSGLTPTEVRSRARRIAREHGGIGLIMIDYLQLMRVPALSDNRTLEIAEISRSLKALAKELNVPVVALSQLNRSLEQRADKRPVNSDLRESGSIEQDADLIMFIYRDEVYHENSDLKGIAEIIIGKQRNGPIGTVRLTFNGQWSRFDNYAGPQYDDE
# Procedure: as §1
# [3] = target: DNA ligase (UniProt B1XA82)
# DNA ligase, sequence (B1XA82 whole entry): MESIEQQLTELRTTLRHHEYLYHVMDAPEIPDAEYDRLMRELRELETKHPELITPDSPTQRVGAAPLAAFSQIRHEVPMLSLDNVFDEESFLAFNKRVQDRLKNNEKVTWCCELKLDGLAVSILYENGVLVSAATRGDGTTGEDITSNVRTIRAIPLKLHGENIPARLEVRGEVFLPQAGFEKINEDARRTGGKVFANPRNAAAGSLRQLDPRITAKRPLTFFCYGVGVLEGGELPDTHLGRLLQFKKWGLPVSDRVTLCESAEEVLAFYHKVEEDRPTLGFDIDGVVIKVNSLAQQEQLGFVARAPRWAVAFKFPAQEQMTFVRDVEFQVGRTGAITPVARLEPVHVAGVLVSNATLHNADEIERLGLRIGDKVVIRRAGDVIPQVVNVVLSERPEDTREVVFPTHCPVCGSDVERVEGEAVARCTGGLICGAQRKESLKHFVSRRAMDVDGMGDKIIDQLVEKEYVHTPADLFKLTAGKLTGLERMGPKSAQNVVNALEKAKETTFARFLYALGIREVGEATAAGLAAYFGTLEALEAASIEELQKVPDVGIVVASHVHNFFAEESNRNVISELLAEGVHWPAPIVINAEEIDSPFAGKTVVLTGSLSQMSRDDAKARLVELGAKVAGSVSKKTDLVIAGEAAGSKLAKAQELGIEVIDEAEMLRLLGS
# Procedure: as §1
# [4] = target: DNA polymerase (UniProt P10443)
# DNA polymerase, sequence (P10443 whole entry): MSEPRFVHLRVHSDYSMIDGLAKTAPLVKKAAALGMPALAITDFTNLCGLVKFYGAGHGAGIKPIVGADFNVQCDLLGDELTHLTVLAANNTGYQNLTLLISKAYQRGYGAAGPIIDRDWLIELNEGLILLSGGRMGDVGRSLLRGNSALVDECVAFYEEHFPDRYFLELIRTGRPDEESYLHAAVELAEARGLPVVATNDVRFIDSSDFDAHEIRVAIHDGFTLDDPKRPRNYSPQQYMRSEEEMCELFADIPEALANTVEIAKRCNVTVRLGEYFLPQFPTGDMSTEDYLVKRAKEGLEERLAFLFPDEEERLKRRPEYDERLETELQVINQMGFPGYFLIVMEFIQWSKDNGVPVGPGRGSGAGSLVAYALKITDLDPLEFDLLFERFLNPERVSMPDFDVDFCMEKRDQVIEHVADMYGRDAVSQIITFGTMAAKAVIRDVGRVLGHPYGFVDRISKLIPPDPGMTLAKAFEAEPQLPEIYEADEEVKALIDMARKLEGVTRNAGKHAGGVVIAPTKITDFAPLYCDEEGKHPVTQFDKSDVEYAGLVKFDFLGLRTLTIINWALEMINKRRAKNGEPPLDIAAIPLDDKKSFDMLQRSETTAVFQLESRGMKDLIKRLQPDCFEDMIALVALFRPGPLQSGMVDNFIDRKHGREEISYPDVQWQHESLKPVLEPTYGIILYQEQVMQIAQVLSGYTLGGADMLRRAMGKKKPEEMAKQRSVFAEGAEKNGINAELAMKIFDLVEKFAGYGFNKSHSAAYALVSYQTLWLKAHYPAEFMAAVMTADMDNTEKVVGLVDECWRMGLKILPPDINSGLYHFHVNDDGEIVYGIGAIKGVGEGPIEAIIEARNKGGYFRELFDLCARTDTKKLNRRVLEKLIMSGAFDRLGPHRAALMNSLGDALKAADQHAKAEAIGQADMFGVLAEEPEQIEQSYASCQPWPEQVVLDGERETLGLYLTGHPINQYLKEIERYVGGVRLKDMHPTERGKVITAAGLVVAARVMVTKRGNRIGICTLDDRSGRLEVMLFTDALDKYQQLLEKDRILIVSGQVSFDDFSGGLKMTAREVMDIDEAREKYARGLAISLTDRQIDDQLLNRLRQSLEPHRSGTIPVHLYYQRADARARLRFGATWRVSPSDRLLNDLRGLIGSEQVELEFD
# Procedure: as §1
# [5] = target: DNA primase (UniProt P0ABS7)
# DNA primase, sequence (P0ABS7 whole entry): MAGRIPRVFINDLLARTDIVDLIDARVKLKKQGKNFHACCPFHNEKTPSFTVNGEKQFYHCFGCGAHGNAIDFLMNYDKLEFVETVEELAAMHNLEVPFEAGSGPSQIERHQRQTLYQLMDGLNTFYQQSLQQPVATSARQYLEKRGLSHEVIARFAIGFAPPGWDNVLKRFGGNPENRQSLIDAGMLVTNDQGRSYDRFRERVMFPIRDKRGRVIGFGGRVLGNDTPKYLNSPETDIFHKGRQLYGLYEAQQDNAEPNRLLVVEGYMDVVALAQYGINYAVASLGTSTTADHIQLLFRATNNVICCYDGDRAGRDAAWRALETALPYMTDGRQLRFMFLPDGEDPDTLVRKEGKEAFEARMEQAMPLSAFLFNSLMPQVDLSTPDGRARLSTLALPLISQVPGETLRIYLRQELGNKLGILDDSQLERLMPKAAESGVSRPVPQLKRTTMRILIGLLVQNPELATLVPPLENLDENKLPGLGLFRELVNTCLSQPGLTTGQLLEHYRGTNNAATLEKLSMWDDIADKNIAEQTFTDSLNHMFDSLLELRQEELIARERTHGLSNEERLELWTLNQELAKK
# Procedure: as §1
# [6] = target: GlmU (UniProt A7ZTU1)
# GlmU, sequence (A7ZTU1 whole entry, looked up): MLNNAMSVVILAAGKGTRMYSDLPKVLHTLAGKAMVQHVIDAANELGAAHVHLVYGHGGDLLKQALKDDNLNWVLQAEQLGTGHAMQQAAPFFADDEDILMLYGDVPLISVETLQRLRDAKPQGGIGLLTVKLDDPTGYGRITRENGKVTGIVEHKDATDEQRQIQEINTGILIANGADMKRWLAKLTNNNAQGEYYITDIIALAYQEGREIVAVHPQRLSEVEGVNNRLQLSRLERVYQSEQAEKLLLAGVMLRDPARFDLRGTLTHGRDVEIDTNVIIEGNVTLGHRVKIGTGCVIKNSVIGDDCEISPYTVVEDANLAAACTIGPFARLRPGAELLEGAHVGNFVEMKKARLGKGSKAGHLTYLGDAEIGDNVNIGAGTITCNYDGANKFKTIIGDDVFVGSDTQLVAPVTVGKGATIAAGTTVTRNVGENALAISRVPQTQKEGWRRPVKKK
# Procedure: as §1
# [7] = target: Guanlyate kinase (UniProt Q0TBG1)
# Guanlyate kinase, sequence (Q0TBG1 whole entry): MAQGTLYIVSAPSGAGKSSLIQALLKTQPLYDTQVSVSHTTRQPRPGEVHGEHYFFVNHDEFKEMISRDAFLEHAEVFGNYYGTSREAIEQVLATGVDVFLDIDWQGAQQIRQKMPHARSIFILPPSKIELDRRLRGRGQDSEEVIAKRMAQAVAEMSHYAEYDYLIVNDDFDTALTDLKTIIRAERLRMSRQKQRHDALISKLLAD
# Procedure: as §1
# [8] = target: MurA (UniProt Q3YX52)
# MurA, sequence (Q3YX52 whole entry): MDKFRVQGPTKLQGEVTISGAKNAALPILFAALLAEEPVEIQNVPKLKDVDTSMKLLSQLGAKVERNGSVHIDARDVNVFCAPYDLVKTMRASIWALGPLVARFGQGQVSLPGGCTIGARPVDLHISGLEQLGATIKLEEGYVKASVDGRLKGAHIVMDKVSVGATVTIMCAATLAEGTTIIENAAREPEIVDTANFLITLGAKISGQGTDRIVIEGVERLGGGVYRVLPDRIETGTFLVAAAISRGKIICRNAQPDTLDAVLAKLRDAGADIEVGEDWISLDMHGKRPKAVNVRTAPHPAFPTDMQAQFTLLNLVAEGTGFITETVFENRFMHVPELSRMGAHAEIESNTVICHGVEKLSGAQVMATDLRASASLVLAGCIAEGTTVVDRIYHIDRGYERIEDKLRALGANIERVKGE
# Procedure: as §1
# [9] = target: T1, MurD (UniProt P14900)
# T1 sequence (whole entry): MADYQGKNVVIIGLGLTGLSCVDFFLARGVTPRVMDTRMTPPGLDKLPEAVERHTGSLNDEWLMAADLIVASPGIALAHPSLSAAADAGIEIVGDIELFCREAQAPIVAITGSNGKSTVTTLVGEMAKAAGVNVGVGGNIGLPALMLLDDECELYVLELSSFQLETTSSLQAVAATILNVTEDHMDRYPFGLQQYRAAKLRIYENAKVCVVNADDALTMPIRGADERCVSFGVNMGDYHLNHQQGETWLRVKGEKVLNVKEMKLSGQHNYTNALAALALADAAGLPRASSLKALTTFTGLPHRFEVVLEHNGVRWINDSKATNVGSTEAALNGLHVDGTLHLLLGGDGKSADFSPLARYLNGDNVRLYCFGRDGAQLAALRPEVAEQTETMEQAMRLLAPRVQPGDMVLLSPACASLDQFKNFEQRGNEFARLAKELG
# Procedure: as §1
# [10] = target: T2, MurF (UniProt P11880)
# T2 sequence (whole entry): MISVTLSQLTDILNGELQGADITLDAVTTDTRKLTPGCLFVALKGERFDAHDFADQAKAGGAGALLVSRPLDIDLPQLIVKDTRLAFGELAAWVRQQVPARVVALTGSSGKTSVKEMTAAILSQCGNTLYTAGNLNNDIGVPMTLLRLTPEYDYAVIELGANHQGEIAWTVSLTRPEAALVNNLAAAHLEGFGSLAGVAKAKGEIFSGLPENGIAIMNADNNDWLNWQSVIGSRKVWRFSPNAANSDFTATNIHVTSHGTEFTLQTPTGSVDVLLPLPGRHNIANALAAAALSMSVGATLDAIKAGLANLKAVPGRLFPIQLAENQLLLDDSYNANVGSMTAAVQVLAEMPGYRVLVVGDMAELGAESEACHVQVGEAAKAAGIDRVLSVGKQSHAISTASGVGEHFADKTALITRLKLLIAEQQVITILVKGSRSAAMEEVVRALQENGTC
# Procedure: as §1
# [11] = system: RNA polymerase
# Procedure: as §1
SMILES,relative enzymatic activity [1],relative enzymatic activity [2],relative enzymatic activity [3],relative enzymatic activity [4],relative enzymatic activity [5],relative enzymatic activity [6],relative enzymatic activity [7],relative enzymatic activity [8],relative enzymatic activity [9],relative enzymatic activity [10],relative enzymatic activity [11]
COc1cc2c(cc1OC)C(=O)C(CC1CCN(Cc3ccccc3)CC1)C2.Cl (configuration not stated),0.363 ± 0.072,0.802 ± 0.32,1.19 ± 0.057,1.18 ± 0.28,0.713 ± 0.2,0.766 ± 0.067,0.892 ± 0.1,0.486 ± 0.059,0.456 ± 0.32,0.934 ± 0.17,0.85 ± 0.011
CCCCCCCCCCCCC[N+](C)(C)Cc1ccccc1,0.675 ± 0.95,0.0123 ± 0.0012,0.955 ± 0.043,1.04 ± 0.27,0.787 ± 0.099,0.0868 ± 0.0048,0.396 ± 0.0083,0.0305 ± 0.016,0.0614 ± 0.011,0.177 ± 0.064,0.919 ± 0.13
CO/N=C(\C(=O)N[C@@H]1C(=O)N2C(C(=O)O)=C(C[N+]3(C)CCCC3)CS[C@H]12)c1csc(N)n1,0.284 ± 0.099,0.202 ± 0.28,1.11 ± 0.05,1.12 ± 0.18,0.722 ± 0.012,0.943 ± 0.023,1.06 ± 0.074,0.144 ± 0.026,0.591 ± 0.42,1.15 ± 0.066,0.575 ± 0.11
CC[C@H]1OC(=O)[C@H](C)[C@@H](O[C@H]2C[C@@](C)(OC)[C@@H](O)[C@H](C)O2)[C@H](C)[C@@H](O[C@@H]2O[C@H](C)C[C@H](N(C)C)[C@H]2O)[C@](C)(O)C[C@@H](C)C(=O)[C@H](C)[C@@H](O)[C@]1(C)O,0.598 ± 0.22,0.608 ± 0.21,0.92 ± 0.048,0.503 ± 0.71,0.838 ± 0.027,0.9665 ± 0.0044,0.961 ± 0.098,0.848 ± 0.071,0.584 ± 0.39,0.939 ± 0.22,0.863 ± 0.024
N[C@@H]1CC[C@@H](c2ccc(Cl)c(Cl)c2)c2ccccc21,0.381 ± 0.18,0.0688 ± 0.0028,0.842 ± 0.083,0.507 ± 0.72,0.749 ± 0.027,0.646 ± 0.059,0.924 ± 0.13,0.622 ± 0.57,0.378 ± 0.23,1.02 ± 0.22,0.905 ± 0.019
CC(N)O.Cc1cc(CC(C)CC(C)(C)C)n(O)c(=O)c1 (configuration not stated),0.964 ± 0.11,0.621 ± 0.26,1.17 ± 0.13,1.16 ± 0.23,0.719 ± 0.22,1.095 ± 0.0024,0.963 ± 0.12,0.844 ± 0.05,0.636 ± 0.43,0.592 ± 0.82,0.884 ± 0.076
CC1COc2c(C3(N)CC3)c(F)cc3c(=O)c(C(=O)O)cn1c23.CS(=O)(=O)O (configuration not stated),0.0382 ± 0.054,0.57 ± 0.24,0.904 ± 0.083,0.511 ± 0.72,0.835 ± 0.011,0.898 ± 0.045,1.02 ± 0.16,0.879 ± 0.057,0.579 ± 0.4,1.07 ± 0.021,0.872 ± 0.013
Cl.Cl.N=C(NCCCCCCNC(=N)NC(=N)Nc1ccc(Cl)cc1)NC(=N)Nc1ccc(Cl)cc1,0.0297 ± 0.042,0.0449 ± 0.0094,0.488 ± 0.68,0.365 ± 0.03,0.306 ± 0.046,0.9017 ± 0.0055,0.341 ± 0.043,0.108 ± 0.015,0.545 ± 0.35,0.871 ± 0.16,0.0331 ± 0.011
O=C(O)c1cn(C2CC2)c2cc(N3CCC(O)(COc4ccc(N5C[C@H](CO)OC5=O)cc4F)CC3)c(F)cc2c1=O,0.0421 ± 0.059,0.414 ± 0.095,0.9068 ± 0.0026,1.13 ± 0.22,0.851 ± 0.039,0.9967 ± 0.0077,0.905 ± 0.15,0.608 ± 0.25,0.583 ± 0.39,1.22 ± 0.022,0.8 ± 0.067
CC1CCC2(C)C(C=O)=CCCC2C1(C)CC1OC(O)C(=O)C12CO2 (configuration not stated),0.075 ± 0.11,0.688 ± 0.45,1.12 ± 0.035,1.15 ± 0.2,0.89 ± 0.017,1.008 ± 0.0078,0.956 ± 0.024,0.662 ± 0.12,0.612 ± 0.41,0.577 ± 0.81,1.06 ± 0.13
O=C(O)P(=O)(O)O,0.105 ± 0.15,0.549 ± 0.16,0.871 ± 0.14,0.703 ± 0.39,0.775 ± 0.04,1 ± 0.014,0.914 ± 0.092,0.79 ± 0.12,0.6 ± 0.4,0.945 ± 0.24,0.8 ± 0.14
CC(NCCCc1cccc(C(F)(F)F)c1)c1cccc2ccccc12.Cl (configuration not stated),1.09 ± 0.12,0.434 ± 0.07,1.1 ± 0.31,1.18 ± 0.25,0.676 ± 0.16,1.08 ± 0.17,1.01 ± 0.032,0.749 ± 0.32,0.58 ± 0.37,0.953 ± 0.19,0.817 ± 0.077
O=C(NC(CO)C(O)c1ccc([N+](=O)[O-])cc1)C(Cl)Cl (configuration not stated),1.08 ± 0.086,0.453 ± 0.012,0.947 ± 0.19,1.34 ± 0.4,0.725 ± 0.2,0.972 ± 0.052,1.04 ± 0.047,0.8 ± 0.18,0.548 ± 0.34,0.96 ± 0.2,0.86 ± 0.028
O=C1CN(/N=C/c2ccc([N+](=O)[O-])o2)C(=O)N1,0.715 ± 0.42,0.621 ± 0.24,0.855 ± 0.16,0.649 ± 0.36,0.764 ± 0.037,0.999 ± 0.044,0.842 ± 0.048,0.665 ± 0.11,0.481 ± 0.61,0.963 ± 0.21,0.745 ± 0.068
COc1ccc2c(c1OC)C(=O)OC2C1c2c(cc3c(c2OC)OCO3)CCN1C.Cl (configuration not stated),0.0862 ± 0.019,0.249 ± 0.016,1.11 ± 0.17,1.36 ± 0.47,0.947 ± 0.42,1.123 ± 0.0013,1.12 ± 0.066,0.417 ± 0.096,0.684 ± 0.53,0.967 ± 0.19,0.914 ± 0.045
O=c1[nH]c(=O)n([C@H]2C[C@H](O)[C@@H](CO)O2)cc1F,0.574 ± 0.53,0.629 ± 0.23,0.789 ± 0.18,1.15 ± 0.27,0.8368 ± 0.0026,0.979 ± 0.066,0.927 ± 0.06,0.762 ± 0.13,0.584 ± 0.38,0.953 ± 0.23,0.7944 ± 0.0043
CC1CCc2cc(F)cc3c(=O)c(C(=O)O)cn1c23 (configuration not stated),0.0609 ± 0.086,0.593 ± 0.15,0.937 ± 0.35,1.41 ± 0.53,0.655 ± 0.13,0.9984 ± 0.0089,1.03 ± 0.1,0.715 ± 0.16,0.568 ± 0.39,0.97 ± 0.2,1.04 ± 0.22
